D2 ag-1: Beta-Arrestin HTS for Positive Allosteric Modulators of the Human D2 Dopamine Receptor: Agonists. 360,000 compounds, 0.084% hits. AID 624465, 2012. D(2) dopamine receptor (Homo sapiens), P14416. DiscoveRx PathHunter D2 beta-arrestin, luminescence, 90 min; 100% = 57 uM dopamine signal. activation, % (concentration not given with the values); in the data active = activation above about 40%; inconclusive = between about 15% and that limit
Target sequence (P14416 whole entry, looked up): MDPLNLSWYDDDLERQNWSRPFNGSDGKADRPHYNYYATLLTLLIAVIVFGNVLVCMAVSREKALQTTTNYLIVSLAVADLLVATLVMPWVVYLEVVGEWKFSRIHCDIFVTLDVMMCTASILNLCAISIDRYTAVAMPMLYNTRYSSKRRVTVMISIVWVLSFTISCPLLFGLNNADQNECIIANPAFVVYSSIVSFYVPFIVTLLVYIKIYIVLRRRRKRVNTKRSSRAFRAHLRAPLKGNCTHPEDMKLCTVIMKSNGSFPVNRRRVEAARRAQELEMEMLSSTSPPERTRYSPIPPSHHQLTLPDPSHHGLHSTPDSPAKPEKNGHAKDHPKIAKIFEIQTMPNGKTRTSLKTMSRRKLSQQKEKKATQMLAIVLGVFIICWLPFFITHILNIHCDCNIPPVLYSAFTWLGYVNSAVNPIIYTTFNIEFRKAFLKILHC
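Agonist mode: compounds alone added to overnight-plated D2 PathHunter cells for 90 min at 37 C, with 57 uM final dopamine (EC100) defining full response. Beta-arrestin recruitment detected by chemiluminescent reagent, read after 1 h at ambient temperature.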
D2 ag-2: HTS Assay for Allosteric Agonists of the Human D2 Dopamine Receptor: Primary Screen for Agonists; D(2) dopamine receptor (Homo sapiens), P14416; HEK293 T-REx D2 cells, calcium flux agonist mode; activation, % at 2 µM; 340,000 compounds, 0.53% hits; AID 485358, 2010;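 active = activation over 3 SD above normal in the single-dose calcium agonist read, cut at about 30% in these data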; also: 0% is about no effect
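Agonism is scored from calcium flux in a force-coupled, inducible HEK293 cell line expressing D2, read kinetically for 180 s after compound addition against dopamine controls.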
D2 PAM-1: HTS Assay for Positive Allosteric Modulators of the Human D2 Dopamine Receptor: Primary Screen for Potentiators | potentiation, % at 10 µM | AID 485347, 2010 | 340,000 compounds, 0.34% hits | HEK293 T-REx D2, calcium flux, EC20 dopamine potentiation;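 active = potentiation over 3 SD above the plate norm, cut at about 30% in these data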; also: 0% is about no effect
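Tetracycline-induced Hek293 Trex D2 cells, force-coupled to calcium, loaded with no-wash calcium dye. Compound added with 180 s kinetic read for agonism, then EC20 dopamine and a further 180 s read for potentiation.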
D2 PAM-2: Beta-Arrestin HTS for Positive Allosteric Modulators of the Human D2 Dopamine Receptor: Potentiators | D(2) dopamine receptor (Homo sapiens), P14416 | DiscoveRx D2 beta-arrestin cells, luminescence, 90 min; 100% = 57 uM dopamine signal | potentiation, % (concentration not given with the values) | 360,000 compounds, 0.23% hits; in the data active = potentiation above about 50%; inconclusive = mostly about 30% to 49%
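PathHunter D2 cells, attached overnight at 37 deg C, received compound in DMSO plus dopamine at EC20 (50 nM final) for 90 min at 37 deg C. Beta-arrestin recruitment was read as luminescence after 1 h with detection reagent at ambient temperature.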
D2 antag: HTS Assay for Allosteric Antagonists of the Human D2 Dopamine Receptor: Primary Screen for Antagonists; HEK293 TREx D2 cells, calcium flux, dopamine EC80; inhibition, % at 10 µM; 340,000 compounds, 2% hits; in the data active = inhibition above about 30%; inactive = below that, where a call was filed; also: 0% is about no effect
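Tetracycline-induced HEK293 TREx cells expressing D2 receptor forced-coupled to calcium signalling, loaded with no-wash calcium dye. Compounds added and calcium flux read 180 s, then dopamine added at EC80 and read a further 180 s.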
Numbers without * were called inactive; ? = inconclusive; · = no result shown. Rows were chosen to be rich in hits. Some 2.4% of all compounds tested hit in one or more screens of this group.

SMILES | D2 ag-1 | D2 ag-2 | D2 PAM-1 | D2 PAM-2 | D2 antag
CCN(CC)c1ccc2cc(-c3nnc(-c4ccccc4)o3)c(=O)oc2c1 | -1.0 | 115.6* | -7.1 | -2.2 | 37.9*
Fc1ccccc1N1CCN(c2c3c(nc4nncn24)CCC3)CC1 | · | -0.1 | 1.8 | · | ·
CCCCN1CCc2c(c3ccccc3n2Cc2ccccc2)C1 | -0.7 | 0.6 | -25.2 | -23.3 | -4.7
CCOc1ccccc1NC(=O)N1CCc2c(sc3c2CCCC3)C1c1ccccc1 (centres undefined) | · | 7.6 | 0.0 | · | ·
CCCS(=O)(=O)N1CCC(C(=O)NCCN2CCC(Cc3ccccc3)CC2)CC1 | 1.3 | 38.0* | -20.5 | -5.2 | 33.9*
COc1ccc(Nc2oc(-c3cccs3)nc2C#N)cc1 | 8.1 | 0.4 | 10.8 | 62.0* | -8.0
CC(=O)N1CCc2c(sc(NC(=O)c3ccc([N+](=O)[O-])o3)c2C(N)=O)C1 | -4.2 | · | · | -32.9 | ·
CC(=O)Nc1ccccc1OCc1cc(=O)n2c3c(sc2n1)CCCC3 | · | -1.0 | 6.5 | · | ·
CC1C(=O)C(C)C(c2ccccc2F)NC1c1ccccc1F (centres undefined) | -3.4 | -0.4 | 5.4 | -4.2 | -4.5
c1ccc(-c2onc3cc4c(cc23)OCCO4)cc1 | ? | -1.0 | 4.2 | 117.0* | -1.4
Clc1ccc(-c2csc(N/N=C/c3ccc4c(c3)OCO4)n2)cc1 | -0.4 | -0.1 | 4.3 | 6.5 | 34.8*
O=C(c1cccc(COc2cccc3ccccc23)c1)N1CCCC1 | 0.8 | 0.7 | 48.4* | 7.3 | -20.9
CCCn1c(SCC(=O)Nc2nnc(CC)s2)nnc1-c1ccco1 | -1.1 | 0.1 | 37.5* | 29.2 | 6.7
Cc1cccc(NC(=O)c2ccc(CNS(=O)(=O)c3ccc4c(c3)C(C)(C)C(=O)N4C)cc2)c1 | · | -0.3 | 0.6 | · | ·
CC(C)Cn1c(SCc2nc3ccccc3c(=O)[nH]2)nc2ccccc2c1=O | -2.7 | -0.1 | 35.6* | 3.8 | -5.3
CC(NC(=O)c1cccs1)C(c1cccs1)N1CCN(Cc2ccccc2)CC1 (centres undefined) | -0.6 | -0.7 | 1.0 | -29.6 | -7.3
O=C(Nc1ccc(Cl)cc1)C1CCN(c2nc3ccccc3nc2C(F)(F)F)CC1 | · | 0.9 | -0.8 | · | ·
CC(C)Oc1ccc(CNC(=O)C2CCN(C(=O)N3CCOc4ccc(Cl)cc43)CC2)cc1 | · | -0.2 | 6.6 | · | ·
COc1ccccc1NC(=O)C1=C(C)Nc2ncnn2C1c1cccn1C (centres undefined) | · | 0.5 | -6.9 | · | ·
CC(NC(=O)c1ccccc1Cl)C(=O)Nc1ccc2c(c1)OCO2 (centres undefined) | -8.3 | 0.3 | -9.9 | -6.2 | 72.7*
CCc1c(C)sc2c1CCN(C(=O)Nc1cc(C)ccc1OC)C2c1ccc(F)cc1 (centres undefined) | · | -3.7 | 5.9 | · | ·
CCCCNC(=O)c1cccc(-n2cnc3cccnc32)c1C | · | 0.4 | -3.7 | · | ·
Fc1ccc(CSc2ncnc3c2oc2ccccc23)cc1 | 3.7 | 2.1 | 1.6 | 0.0 | 3.7
CCn1cnc2c1c(=O)n(Cc1nnc3n1-c1ccccc1SC3)c(=O)n2Cc1ccccc1 | -4.4 | 1.5 | 34.4* | -0.2 | 5.1
CN1CCN(c2ccccc2/C=C2/C(=O)Nc3ccccc32)CC1 | -3.9 | 2.6 | -26.4 | -13.1 | 37.2*
SMILES | D2 ag-1 | D2 ag-2 | D2 PAM-1 | D2 PAM-2 | D2 antag
COCc1cc(C)n(CC(=O)N2CCCC2)c(=O)c1C#N | 1.8 | 1.7 | -3.9 | -5.2 | 30.8*
O=C(c1ccc(Br)o1)N1CC=C(c2ccccc2)CC1 | 2.4 | · | · | -13.4 | ·
O=C(c1ccc([N+](=O)[O-])cc1)N1CCC(n2nnc3cc(F)ccc32)CC1 | -2.9 | -0.4 | 33.1* | 0.0 | -4.0
Cc1ccc(CNC(=O)CSc2nc3ccccc3nc2Cc2ccc(C)cc2)cc1 | · | · | -8.5 | · | ·
Cc1cc(NC(=O)CSc2nc(=O)n3cc(Cl)ccc3n2)no1 | -1.5 | · | · | -3.0 | ·
CCN1CCN(C2=CC3=CC(=C(C#N)C#N)CCC3CC2)CC1 (centres undefined) | 3.9 | 141.8* | -33.0 | -11.4 | 79.4*
O=C(Nc1nncs1)c1ccc(Br)c(S(=O)(=O)N2CCCC2)c1 | -1.6 | 0.1 | -1.5 | -3.5 | 55.9*
COCCn1nnnc1C(c1ccccc1OC)N1CCN(c2ccccc2F)CC1 (centres undefined) | 0.1 | 1.8 | -1.7 | 4.4 | 1.6
COc1ccc(N(C(=O)CNC(=O)c2ccco2)C(C(=O)NC2CCCC2)c2ccncc2)cc1 (centres undefined) | 0.2 | -0.7 | 4.9 | -2.9 | 51.1*
CCOc1ccccc1N1CCN(CC(O)COCc2cccs2)CC1 (centres undefined) | -2.8 | 8.4 | -28.4 | -19.2 | 67.7*
CCC1CCCCN1CCCNC(=O)CSc1nc2nc(C)c(Cc3ccccc3)c(C)n2n1 (centres undefined) | -2.4 | 0.7 | 8.4 | -9.8 | -23.8
CCCCC(=O)Nc1ccc2oc(-c3cccnc3)nc2c1 | -2.6 | -0.9 | -7.3 | 13.1 | 4.9
CCCCN(C(=O)c1ccccc1Cl)C(CC(C)C)c1nc2ccccc2[nH]1 (centres undefined) | -7.2 | · | · | -5.1 | ·
COc1cc(=O)[nH]c(SC(C)C(=O)Nc2ccc3ccccc3c2)n1 (centres undefined) | -0.7 | · | 37.1* | 0.1 | ·
CC(C)(C)c1ccc(C(=O)NC(=S)NNC(=O)c2cccs2)cc1 | -1.7 | 51.0* | -13.0 | -11.5 | 56.4*
CCOc1ccccc1NC(=O)c1cc(S(=O)(=O)NCc2ccco2)ccc1F | 1.1 | 1.0 | 8.3 | -6.6 | 8.5
O=C(Nc1ccccc1-c1nnn(CC(=O)N2CCCc3ccccc32)n1)c1ccc(Cl)cc1 | -0.4 | 0.7 | 5.7 | -8.8 | 47.4*
CCOC(=O)c1ccc(NC(=O)C(Cc2ccccc2)NS(=O)(=O)c2ccc(Br)s2)cc1 (centres undefined) | · | 0.6 | 14.8 | · | ·
COc1ccccc1-c1cc(C(=O)NCc2cccs2)no1 | -1.6 | 1.0 | -23.8 | -31.3 | 75.5*
Cc1ccc(NC(=O)C2CC(=O)NC(N3CCCCC3)=N2)cc1Cl (centres undefined) | -3.4 | -0.6 | -18.9 | -28.0 | 70.9*
CCc1ccc(-c2nc(CS(=O)CC(=O)NCCN3CCCCCC3)c(C)o2)cc1 (centres undefined) | -2.7 | 0.9 | 4.2 | -19.4 | -2.7
COc1cc(/C=C/c2nc3cc(Cl)ccc3c(=O)n2-c2cccc(C(F)(F)F)c2)cc(OC)c1OC | · | 0.0 | 11.6 | · | ·
